Measured values reported in PubChem BioAssay AID1159580 (chemical genetic matrix, 2015).
“And” between values parts separate entries of the source, which are not always exact repeats. Identical values can stand only once. Among all 5,500 compounds or so, about 2,000 (36%) were called active. Roughly 18% stayed inconclusive and do not appear here. No stated cut-off is given here; in the data, active means normalized growth mostly below about 0.91 (no sharp cut-off); inconclusive means no clear call, values can overlap the other calls; inactive means mostly above about 0.92. This is one part of the list.

Assay: chemical genetic growth profiling, strain panel (AID 1159580);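 further: tested at 20 µM; growth read once vehicle control cultures reached saturation at 30 °C; 1 = growth at the plate median or of vehicle wells; lower values mean less growth of the strain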
Details: S. cerevisiae deletion strains, growth OD

Measured: normalized growth

COc1c2ccoc2nc2c(OC)c(OCC(O)C(C)(C)O)ccc12 (configuration not stated)
inactive: locus YAL013W, strain DEP1, active compounds read low 0.992 | locus YAL021C, strain ccr4, active compounds read low 1.04 | locus YAL026C, strain drs2, active compounds read low 1.02 | locus YAL030W, strain snc1, active compounds read low 1.01 | locus YBL061C, strain skt5, active compounds read low 1.02 | locus YBR009C, strain hhf1, active compounds read low 1.02 | locus YBR021W, strain FUR4, active compounds read low 0.992 | locus YBR023C, strain chs3, active compounds read low 1.02 | locus YBR171W, strain sec66, active compounds read low 1.02 | locus YBR229C, strain ROT2, active compounds read low 1 | locus YBR231C, strain swc5, active compounds read low 1.01 | locus YBR279W, strain paf1, active compounds read low 1.01 | locus YCL011C, strain gbp2, active compounds read low 1.03 | locus YCL016C, strain dcc1, active compounds read low 1.02 | locus YCL029C, strain bik1, active compounds read low 0.974 | locus YCL061C, strain MRC1, active compounds read low 1.03 | locus YCL069W, strain vba3, active compounds read low 1.01 | locus YCR088W, strain abp1, active compounds read low 1.02 | locus YDL005C, strain med2, active compounds read low 1.01 | locus YDL035C, strain GPR1, active compounds read low 0.992 | locus YDL040C, strain nat1, active compounds read low 1.01 | locus YDL074C, strain BRE1, active compounds read low 1.02 | locus YDL101C, strain DUN1, active compounds read low 1 | locus YDL134C, strain PPH21, active compounds read low 0.991 | locus YDL185W, strain tfp1, active compounds read low 0.974 | locus YDL192W, strain arf1, active compounds read low 0.984 | locus YDR001C, strain nth1, active compounds read low 1.01 | locus YDR069C, strain doa4, active compounds read low 1.03 | locus YDR101C, strain arx1, active compounds read low 1 | locus YDR137W, strain rgp1, active compounds read low 1.02 | locus YDR150W, strain NUM1, active compounds read low 0.99 | locus YDR159W, strain sac3, active compounds read low 1.01 | locus YDR162C, strain NBP2, active compounds read low 1.02 | locus YDR195W, strain ref2 0.976 | locus YDR297W, strain sur2, active compounds read low 1.02 | locus YDR318W, strain mcm21, active compounds read low 0.981 | locus YDR334W, strain swr1, active compounds read low 1.02 | locus YDR335W, strain msn5, active compounds read low 1.02 | locus YDR388W, active compounds read low 0.997 | locus YDR392W, strain spt3, active compounds read low 0.982 | locus YDR502C, strain sam2, active compounds read low 1.01 | locus YEL003W, strain gim4, active compounds read low 1.01 | locus YEL037C, strain rad23, active compounds read low 1.01 | locus YEL061C, strain CIN8 (second series), active compounds read low 1.01 | locus YEL061C, strain CIN8, active compounds read low 1 | locus YER015W, strain faa2, active compounds read low 1.02 | locus YER016W, strain bim1, active compounds read low 1.01 | locus YER110C, active compounds read low 0.983 | locus YER111C, strain swi4, active compounds read low 1.02 | locus YER155C, strain BEM2 (second series), active compounds read low 1.04 | locus YER155C, strain BEM2, active compounds read low 0.996 | locus YER167W, strain BCK2, active compounds read low 0.972 | locus YFR010W, strain ubp6, active compounds read low 1.02 | locus YGL078C, strain dbp3, active compounds read low 0.983 | locus YGL086W, strain mad1, active compounds read low 0.976 | locus YGL167C, strain pmr1, active compounds read low 1.01 | locus YGL173C, strain kem1, active compounds read low 1.02 | locus YGL227W, strain vid30, active compounds read low 1.02 | locus YGL240W, strain doc1, active compounds read low 1.04 | locus YGL248W, strain PDE1, active compounds read low 0.991 | locus YGL253W, strain hxk2, active compounds read low 1.02 | locus YGR078C, strain PAC10, active compounds read low 1.02 | locus YGR135W, strain pre9, active compounds read low 0.995 | locus YGR229C, strain SMI1, active compounds read low 1.02 | locus YGR252W, strain gcn5, active compounds read low 0.984 | locus YHR013C, strain ard1, active compounds read low 1.03 | locus YHR027C, strain rpn1, active compounds read low 1.01 | locus YHR030C, strain SLT2, active compounds read low 0.99 and 1.02 | locus YHR079C, strain IRE1 (second series), active compounds read low 1 | locus YHR079C, strain IRE1, active compounds read low 1.03 | locus YHR094C, strain hxt1, active compounds read low 0.971 | locus YHR129C, strain ARP1, active compounds read low 1 | locus YHR142W, strain chs7, active compounds read low 1.03 | locus YHR200W, strain rpn10, active compounds read low 0.974 | locus YIL066C, strain RNR3, active compounds read low 0.998 | locus YIL073C, strain SPO22, active compounds read low 0.9 | locus YIL125W, strain kgd1, active compounds read low 0.999 | locus YIR030C, strain dcg1, active compounds read low 0.983 | locus YJL092W, strain hpr5, active compounds read low 1.01 | locus YJL095W, strain BCK1 (second series), active compounds read low 1.01 | locus YJL095W, strain BCK1, active compounds read low 1.05 and 1 | locus YJL115W, strain asf1, active compounds read low 1.02 | locus YJL129C, strain trk1, active compounds read low 1.04 | locus YJL134W, strain LCB3, active compounds read low 0.989 | locus YJL154C, strain vps35, active compounds read low 1.02 | locus YJL164C, strain tpk1, active compounds read low 1.02 | locus YJL166W, strain qcr8, active compounds read low 1.02 | locus YJL168C, strain set2, active compounds read low 0.995 | locus YJL187C, strain SWE1 (second series), active compounds read low 1.01 | locus YJL187C, strain SWE1, active compounds read low 1.01 | locus YJR043C, strain POL32, active compounds read low 0.987 | locus YJR066W, strain TOR1, active compounds read low 0.964
